High-throughput results deposited in PubChem BioAssay by National Center for Advancing Translational Sciences (NCATS).
TDP1 cell noCPT: qHTS for Inhibitors of human tyrosyl-DNA phosphodiesterase 1 (TDP1): qHTS in cells in absence of CPT; Potency, µM (top dose mostly 46.2 µM), without a hit: at the highest dose activity change, negative = growth inhibition, most hits filed as inhibitors; AID 686978, 2013; DT40 Tdp1-/- hTDP1 cells, no CPT, ATP luminescence, 48 h; 420,000 compounds, 15% hits; also: % is scaled to controls: 0 for no effect and ±100 for the full control effect; nearly all actives have a fitted effect of over 55% in size
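A cellular qHTS used chicken DT40 cells lacking endogenous Tdp1 but carrying stably transfected human TDP1. Compounds were applied without camptothecin, and cell growth kinetics were judged by ATP-dependent luminescence after ≥48 hr.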
TGFb SMAD3 inh: TGF-b pathway inhibition. AID 588855. 410,000 compounds, 1.2% hits. Potency, µM (top dose mostly 46.1 µM), without a hit: at the top dose activity, negative = inhibition, most hits filed as inhibitors. HepG2 CAGA-GFP TGF-b/SMAD3 reporter, GFP fluorescence, 18 h; TGF-beta stimulated, 500 pg/mL final; also: % is scaled to controls: 0 for no effect and ±100 for the full control effect; nearly all actives have a fitted effect of over 65% in size
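TGF-beta reporter screen: HEPG2 CAGA-GFP, 1% FBS, 500 pg/mL TGF-beta final, 18 h; per-cell GFP summed per well; curves fitted and categorized by class.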
HepG2 viability: HepG2 cytotoxicity, counter-screen for TGF-b inhibitors; 410,000 compounds, 0.76% hits; HepG2 CAGA-GFP viability, ATP luminescence, 18 h; Potency, µM (highest dose often 46.1 µM), inactives show at the highest dose activity change, negative = cytotoxicity, actives largely listed as cytotoxic; AID 588856
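HepG2 CAGA-GFP cells (1000/well, DMEM with 1% FBS) received compound, then TGF-beta at 500 pg/mL final, and were incubated 18 hours at 37 degrees C. Viability was read by CellTiter-Glo luminescence. Media-only wells were set as complete cell-killing and DMSO as no toxicity.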
TDP1 cell CPT: growth inhibition of DT40 Tdp1-/-;hTDP1 cells with camptothecin (screen for TDP1 inhibitors). chicken DT40 Tdp1-/-;hTDP1 cells + 20 nM CPT, ATP luminescence, 48 h. Potency, µM (highest dose often 46.2 µM), inactives show at the highest dose activity change, negative = growth inhibition, usual class: inhibitors. 420,000 compounds, 12% hits; also: % is scaled to controls: 0 for no effect and ±100 for the full control effect; nearly all actives have a fitted effect of over 55% in size
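Chicken DT40 Tdp1-/- cells complemented with human TDP1, 400 cells/well, exposed to compounds plus 20 nM camptothecin for at least 48 h at 37 C; viability read as ATP content by CellTiter-Glo luminescence.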
ATXN2 expr inh: inhibitors of ATXN2 expression; HEK-293 ATXN2-luciferase reporter, luminescence, 24 h; Potency, µM (top dose mostly 57 µM), for inactives: at the top dose activity change, negative = inhibition, actives largely listed as inhibitors; 360,000 compounds, 0.72% hits; AID 1745845; also: % is scaled to controls: 0 for no effect and ±100 for the full control effect; nearly all actives have a fitted effect of over 55% in size
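qHTS (up to 57 uM final) was run with 24 h compound exposure of reporter cells at 37 °C. Each well was multiplexed: SteadyGlo luminescence measured ATXN2-luciferase expression after a fluorogenic Gly-Phe-AFC viability readout (25 uM final).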
ATXN viability: reduces viability in counter-screen for ATXN expression inhibitors. 400,000 compounds, 0.49% hits. S2 cells (HEK-293 line with an ATXN2-luciferase reporter) viability, CellTiter-Fluor protease fluorescence, 24 h. AID 651635. Potency, µM (series often up to 56.7 µM), most hits filed as cytotoxic; also: nearly all actives have a fitted effect of over 40% in size
* marks the source's active call; other numbers are inactive results; i = inactive; ? = inconclusive; · = not tested or not shown; [ ] = remark or other dose. Shown are actives, neighbours in structure and some others; about 17% of the full set was active somewhere. Calls follow the shape of the dose curve; as a rule, active = well fitted curve in the direction sought with a large enough effect; inconclusive = small, poorly fitted or top-dose-only effect, or another doubt; inactive = no such curve, though single readings can be large; an effect the other way counts as inactive or inconclusive. Potency is read from the fitted curve at half-maximal effect.

SMILES	TDP1 cell noCPT	TGFb SMAD3 inh	HepG2 viability	TDP1 cell CPT	ATXN2 expr inh	ATXN viability
O=C(c1cc(COc2cccc(C(F)(F)F)c2)on1)N1CCCC1	?	-7%	-26%	?	·	i
CCCCN(c1ccccc1)S(=O)(=O)c1cccc(C(=O)Nc2c(C)n(C)n(-c3ccccc3)c2=O)c1	?	?	-25%	-42%	4%	i
CC(=O)Oc1cc2c(cc1Cl)C(c1cccs1)CC1(CC(C)(C)NC(=S)N1)O2 (stereo not given)	16µM*	-5%	3%	8.2µM*	-21%[11.3 µM]	i
COc1ccc(N2CCN(C(=O)c3cnn(-c4ccc(OC)cc4)c3C3CCN(C(=O)OC(C)(C)C)CC3)CC2)cc1	?	5%	9%	18µM*	·	·
COc1coc(C(O)C[N+](=O)[O-])cc1=O (stereo not given)	?	3%	-3%	29µM*	18%	i
COC(=O)c1c(-c2cc(OC)c(OC)c(OC)c2)c2ccnc(OCc3ncccn3)c2c(=O)n1Cc1ccnc(C)c1	-1%	·	·	23%	·	·
O=C(Cn1c(CN2CCCCC2)nc2ccccc2c1=O)NCc1ccco1	-11%	9%	3%	-37%	1%	i
Cc1cccc(C)c1NC(=O)CN(C)CC(=O)N(C)CC(=O)Nc1ccccc1Br	?	-6%	-24%	-3%	·	i
CCOC(=O)[C@]12CCCC=C1N(Cc1ccco1)C(=O)[C@H](CC(=O)NCCC(C)C)C2	16µM*	·	·	?	4%	i
COc1ccc(Cn2c(CCC(=O)Nc3cc(C)cc(C)c3)nc3cccnc32)cc1	?	?	-36%	?	?	?
O=C(C1CCN(Cc2cn[nH]c2-c2ccc(F)cc2F)CC1)N1CCOCC1	3%	11%	23%	-2%	-17%	i
COc1cccc(CN2CC(C(=O)N(C)Cc3ccnc4ccccc34)CCC2=O)c1 (stereo not given)	11%	-2%	-1%	-10%	-1%	i
C/C(=N\NC(=O)Cc1ccc(Cl)cc1)c1ccc(F)cc1	?	29%	0%	-13%	·	i
CCOc1ccc(CCNC(=O)c2cccc(-n3c(C)nc4cccnc43)c2)cc1	16µM*	0%	-23%	23µM*	·	·
COc1ccc(Nc2nc3[nH]c(=O)cc(O)c3s2)cc1	18µM*	-2%	-12%	12µM*	2%	i
CCCCNC(=O)C(NC(=O)c1cccnc1)C(=O)c1ccccc1 (stereo not given)	10%	-7%	3%	-1%	5%	i
CCn1c(SCc2c(F)cccc2Cl)nnc1-c1ccco1	18µM*	11%	0%	?	13%	i
COc1ccccc1CNC(=O)c1ccccc1NC(=O)C1=C(C)OCCS1	?	-5%	5%	21µM*	-5%	i
COC(=O)c1ccc2nc(-c3ccc(Cl)cc3)c(Cc3ccsc3)n2c1	12µM*	·	·	?	7%	i
O=C(NCc1ccccc1Cl)c1ccc(NC(=O)N2CCCCc3ccccc32)cc1	-9%	-8%	-13%	-3%	11%	i
CCOC(=O)C1=CCC(c2ccc(C#N)cc2)N(S(=O)(=O)c2ccc(C)cc2)C1 (stereo not given)	16µM*	-26%	-10%	18µM*	-22%	i
O=S(=O)(NCc1ccccc1)c1cccc2nonc12	-13%	24%	-3%	-5%	1%	i
COc1cc([N+](=O)[O-])cc(/C=N/NC(=O)c2ccc(C)nc2)c1O	2.9µM*	16%	11%	5.2µM*	?	?
